Assay [1] in a line: AP1 Signaling Pathway (AID 357).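 Note: ME-180 reporter cells stimulated with EGF at its EC50 level; % is set by controls: 0 for no effect and ±100 for the full control effect.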 Conditions: ME-180 (cervical carcinoma) AP-1-bla reporter, EGF-induced, beta-lactamase ratio, 5 h; at 38 µM (top of the series) unless noted. The method in brief:
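In this screen, ME-180 cells in Opti-MEM with 0.5% dialyzed FBS received EC50 EGF and compound titrations for 5 h. AP-1 reporter beta-lactamase was detected via CCF4 ratio, giving AC50 for positive and negative modulators.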

Assay [2] concerns the target Cytochrome P450 1A2 (Homo sapiens) (UniProt P05177). Put plainly: p450-cyp1a2 (AID 410; calls by dose curve; note: potency is the fitted concentration of half-maximal effect;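 for activity change, negative = inhibition: -100% = full effect of reference inhibitor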). Conditions: recombinant CYP1A2, luciferin-ME demethylation, luminescence; series mostly up to 57 µM. The method in brief: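 20nM CYP1A2 with 100uM Luciferin-ME (at Km) in 100mM KPO4; compound preincubated 10 min, NADPH regeneration added, 60 min at room temperature. Luciferin quantified by luminescence after detection reagent; normalized to 57 uM furafylline.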

Assay [3] can be described thus: NFAT Signaling Pathway (AID 444).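 Note: carbachol stimulus at about its EC50 of 1 µM final; % is set by controls: 0 for no effect and ±100 for the full control effect.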 Conditions: Jurkat NFAT-bla M1, carbachol, beta-lactamase ratio, 5 h; at 38 µM (top of the series) unless noted. The method in brief: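 Jurkat cells carrying an NFAT-driven β-lactamase reporter and co-transfected muscarinic M1 receptor were treated with compound plus carbachol (1 uM final, an EC50 level) for 5 h at 37 °C. CCF4 loading followed for 1 h at RT; 460/530 nm ratio gave %activity.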

Where “and” joins values, the source holds several entries; their conditions need not be identical. Equal entries are not always repeated. Records with an inconclusive call do not appear. Some structures have more than one record in an assay (separate samples or runs), and their calls can disagree. Calls of active or inactive are those of the source. Unless noted, calls come from the whole dose curve; as a rule, active = well fitted curve in either direction with a large enough effect (not every such curve was filed as active); inconclusive = small, poorly fitted or top-dose-only effect, or another doubt; inactive = flat fitted curve, though single readings scatter.

Cytochrome P450 1A2 (Homo sapiens), sequence (P05177 whole entry, looked up): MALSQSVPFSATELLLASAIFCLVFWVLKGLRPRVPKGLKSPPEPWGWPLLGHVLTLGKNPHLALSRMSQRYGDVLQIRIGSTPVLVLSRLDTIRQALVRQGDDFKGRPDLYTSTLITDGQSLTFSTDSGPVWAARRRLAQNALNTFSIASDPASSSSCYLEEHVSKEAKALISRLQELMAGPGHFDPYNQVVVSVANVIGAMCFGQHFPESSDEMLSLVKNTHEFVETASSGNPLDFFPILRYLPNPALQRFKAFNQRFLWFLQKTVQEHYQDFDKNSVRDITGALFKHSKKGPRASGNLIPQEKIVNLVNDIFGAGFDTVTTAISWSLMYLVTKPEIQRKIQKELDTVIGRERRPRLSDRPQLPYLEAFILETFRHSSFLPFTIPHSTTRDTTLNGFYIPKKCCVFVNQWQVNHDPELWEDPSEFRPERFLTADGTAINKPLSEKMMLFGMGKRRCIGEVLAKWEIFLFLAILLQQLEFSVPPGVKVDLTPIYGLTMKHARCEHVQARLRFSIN

In the case of `NOCC(=O)O`, the activity change, negative = inhibition is 12.3% (inactive) in assay [1] and -5.75% (inactive) in assay [3]. In addition, the Potency entry in assay [2] is “inactive”.
In the same order, the values of `NC(=Nc1ccccc1)NC(=O)c1nc(Cl)c(N)nc1N` are -5.68% (inactive), 21.6% (inactive) and 12.6 µM (active).
On the same counts, the results for `CCCCCCC/C=C\CCCCCCCCC(=O)O` are 12.5% (inactive), -3.56% (inactive) and 31.6 µM (active).
On the same counts, the results for `O=C(O)C1=CC(=C(c2ccc(O)c(C(=O)O)c2)c2ccc(O)c(C(=O)O)c2)C=CC1=O` are -18.9% (inactive), 1.98% (inactive) and 10 µM (active).
On to `Cn1ccnc1`, for which the activity change, negative = inhibition in assay [1] was -6.19% (inactive); in assay [3], -1.47% (inactive). Besides, in assay [2], the Potency result is “inactive”.
As to `NC/C=C\C(=O)O`, the activity change, negative = inhibition in assay [1] is 2.58% (inactive) and 1.13% (inactive); in assay [3], 4.38% (inactive) and -3.77% (inactive). For the same compound, the Potency entry in assay [2] was “inactive”.
For the compound `N=C(N)SCCN`, the values for the activity change, negative = inhibition in assay [1] and in assay [3] were 3.17% (inactive) and -0.506% (inactive), respectively. Besides, the Potency entry in assay [2] is “inactive and 31.6 µM (active)”.
Take `CC(=O)N[C@@H](Cc1c[nH]c2ccccc12)C(=O)OCc1cc(C(F)(F)F)cc(C(F)(F)F)c1`: the activity change, negative = inhibition in assay [1] is 10.1% (inactive); in assay [3], 19.5% (inactive). In addition, the Potency in assay [2] is 31.6 µM (active).
Consider `O=c1[nH]ccc2c(O)cccc12`, for which the activity change, negative = inhibition in assay [1] was -7.94% (inactive); in assay [3], -6.89% (inactive). The Potency in assay [2] was 15.8 µM (active).
Consider `O=c1onc2cnc3ccccc3n12`, for which the activity change, negative = inhibition in assay [1] is -2.81% (inactive); in assay [3] it was 1.27% (inactive). In addition, in assay [2], the Potency is 12.6 µM (active) and 2.51 µM (active).
In the case of `C=CC[C@H](N)C(=O)O`, the activity change, negative = inhibition in assay [1] is 12.7% (inactive); in assay [3] it was 2.66% (inactive). In assay [2], the Potency result was “inactive”.
On the same counts, the results for `Cc1nc(N=Nc2ccc(S(=O)(=O)O)cc2S(=O)(=O)O)c(COP(=O)(O)O)c(C=O)c1O` are -10.9% (inactive), 2.46% (inactive) and “inactive”.
For the compound `C[C@H](NC(=O)/C(C#N)=C/c1ccc(O)c(O)c1)c1ccccc1`, the activity change, negative = inhibition in assay [1] was -18.9% (inactive) and -19.7% (inactive); in assay [3], -20.6% (inactive) and -13.5% (inactive). Further, in assay [2], the Potency was 31.6 µM (active) and 15.8 µM (active).
As to `CNC(=O)c1cc2c(cn1)[nH]c1ccccc12`, the activity change, negative = inhibition is 0.843% (inactive) in assay [1] and -1.62% (inactive) in assay [3]. Moreover, the Potency in assay [2] is 794 nM (active) and 50.1 nM (active).
Consider `N[C@@H](CS(=O)O)C(=O)O`, for which the Potency entry in assay [2] was “inactive”.
Turning to `C=C1C(=O)O[C@@H]2[C@H]3O[C@]3(C)CCC=C(C)CC[C@@H]12`, the Potency in assay [2] was 10 µM (active).
The same measure, in the same setting: as for `C/C(=C\c1ccc(C(=O)O)cc1)c1ccc2c(c1)C(C)(C)CCC2(C)C`, the entry is “inactive”.

The record behind these values is PubChem BioAssay (NCATS).
